Screening data as filed in PubChem BioAssay.
This is a sample that favours compounds with a hit; in the whole collection about 2.4% have one here.
D2 ag-1 – Beta-Arrestin HTS for Positive Allosteric Modulators of the Human D2 Dopamine Receptor: Agonists; DiscoveRx PathHunter D2 beta-arrestin, luminescence, 90 min; 100% = 57 uM dopamine signal; activation, % (concentration not given with the values); 0.084% of 360,000 active; in the data active = activation above about 40%; inconclusive = between about 15% and that limit
Target sequence (P14416 whole entry, looked up): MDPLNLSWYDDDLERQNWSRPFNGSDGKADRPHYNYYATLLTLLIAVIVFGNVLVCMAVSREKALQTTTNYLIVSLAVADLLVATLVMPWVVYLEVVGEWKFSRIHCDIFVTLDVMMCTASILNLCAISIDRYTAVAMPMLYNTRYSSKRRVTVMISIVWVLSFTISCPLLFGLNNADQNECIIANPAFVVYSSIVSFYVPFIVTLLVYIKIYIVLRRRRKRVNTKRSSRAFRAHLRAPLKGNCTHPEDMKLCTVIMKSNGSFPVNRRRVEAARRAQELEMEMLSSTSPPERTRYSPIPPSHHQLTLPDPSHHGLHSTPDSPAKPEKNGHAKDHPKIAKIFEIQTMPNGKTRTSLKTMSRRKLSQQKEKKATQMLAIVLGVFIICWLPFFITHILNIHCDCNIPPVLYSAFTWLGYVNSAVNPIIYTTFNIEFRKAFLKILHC
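DiscoveRx PathHunter D2 beta-arrestin cells (2,100/well) attached overnight, then compound-stimulated 90 min at 37 C in HBSS/10 mM HEPES/0.1% Tween-20 buffer; beta-galactosidase complementation read by luminescence after 1 h at ambient temperature. Dopamine 57 uM final (EC100) as control.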
D2 PAM-1 – Beta-Arrestin HTS for Positive Allosteric Modulators of the Human D2 Dopamine Receptor: Potentiators; DiscoveRx D2 beta-arrestin cells, luminescence, 90 min; 100% = 57 uM dopamine signal; AID 624464, 2012; potentiation, % (concentration not given with the values); 0.23% of 360,000 active; in the data active = potentiation above about 50%; inconclusive = mostly about 30% to 49%
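D2 cells co-treated with compound plus 50 nM dopamine (EC20) for 90 min at 37 deg C to detect potentiation. Beta-arrestin recruitment was read as enzyme-fragment luminescence after 1 h at ambient temperature. Full response was set by 57 uM dopamine.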
D2 PAM-2 – HTS Assay for Positive Allosteric Modulators of the Human D2 Dopamine Receptor: Primary Screen for Potentiators. HEK293 T-REx D2, calcium flux, EC20 dopamine potentiation. potentiation, % at 10 µM. 0.34% of 340,000 active;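 active = potentiation over 3 SD above the plate norm, cut at about 30% in these data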
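Tetracycline-induced HEK293 T-REx cells force-coupled to calcium signalling expressed D2; compounds were pin-added after a 10 s baseline, read kinetically 180 s, then an EC20 dopamine challenge followed with a further 180 s calcium read.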
D2 ag-2 – HTS Assay for Allosteric Agonists of the Human D2 Dopamine Receptor: Primary Screen for Agonists; D(2) dopamine receptor (Homo sapiens), P14416; HEK293 T-REx D2 cells, calcium flux agonist mode; activation, % at 2 µM; 0.53% of 340,000 active; AID 485358, 2010;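 active = activation over 3 SD above normal in the single-dose calcium agonist read, cut at about 30% in these data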
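Agonism scored from kinetic calcium signal (1 read/sec, 180 s) following compound pin transfer, after a 10 s baseline. Cells: HEK293 Trex line expressing inducible D2 receptor coupled to calcium, dye-loaded after overnight culture at 30 C.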
D2 antag – HTS Assay for Allosteric Antagonists of the Human D2 Dopamine Receptor: Primary Screen for Antagonists | D(2) dopamine receptor (Homo sapiens), P14416 | HEK293 TREx D2 cells, calcium flux, dopamine EC80 | AID 485344, 2010 | inhibition, % at 10 µM | 2% of 340,000 active; in the data active = inhibition above about 30%; inactive = below that, where a call was filed
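Tetracycline-induced HEK293 T-REx cells expressing D2 force-coupled to calcium signalling were dye-loaded, exposed to compound for 180 s, then challenged with an EC80 of dopamine; calcium flux was followed kinetically for a further 180 s.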
Each line names hits and unclear results; the compound was inactive in the other large screens.

CC1(C)C(=O)NCCN1C(=O)CCC(=O)O	D2 PAM-2 33
Cc1cc(C)c2nc(-c3ccccn3)cc(C(=O)NCc3cc(C)n(C)n3)c2c1	D2 antag 35
Cc1ccc(-c2cc(NC(=O)COc3ccc(Cl)cc3C)on2)cc1	none (no result: D2 ag-1, D2 PAM-1, D2 antag)
CCOc1cc(CN2CCN(c3cccc(C(F)(F)F)c3)CC2)ccc1OC	none
O=C(O)c1cc(S(=O)(=O)Nc2cccc(Oc3ccccc3)c2)ccc1Br	D2 PAM-2 38.9
Cc1ccc2c(CC(=O)Nc3c(C(=O)c4ccc(F)cc4)oc4ccccc34)coc2c1C	none (no result: D2 ag-1, D2 PAM-1, D2 antag)
Cc1ccccc1NC(=O)c1ccc(CN2CCc3ccccc3C2)cc1	none (no result: D2 PAM-2, D2 ag-2, D2 antag)
COC(=O)C1=CN(Cc2ccc(C)cc2)C=C(C(=O)OC)C1c1cc(OC)c(OC)c(OC)c1	none
COc1cc(C(C)=O)ccc1OCC(O)CN1CCN(c2ccccn2)CC1 (stereo not given)	D2 ag-1 60, D2 ag-2 78, D2 antag 93
CCOc1ccccc1N1CCN(CC(=O)NC(C)c2ccccc2)CC1 (stereo not given)	D2 antag 100
O=C(N/N=C\c1c(O)ccc2ccccc12)c1cncc(Br)c1	D2 ag-2 66.4
CCOc1ccc(S(=O)(=O)NC2=NCCCCC2)cc1	D2 PAM-2 71
N#Cc1ccccc1NC(=O)CN1CCN(c2ccccn2)CC1	none
COc1ccccc1NC(=O)NCc1ccc2c(c1)OCO2	D2 antag 32.6 (no result: D2 ag-1, D2 PAM-1)
CCCN(C(=O)c1cc2c(=O)oc3ccccc3c2s1)c1ccc(CC)cc1	none (no result: D2 ag-1, D2 PAM-1, D2 antag)
Cc1ccc(/C=N/N2CCN(Cc3ccc(C)cc3)CC2)cc1	D2 antag 55
Cc1cc2n(n1)CCC(=O)N2Cc1ccc(C(=O)Nc2ccc(Br)c(C)c2)cc1	none (no result: D2 ag-1, D2 PAM-1, D2 antag)
CC(=O)c1cccc(OCC(O)CN2CCN(S(=O)(=O)c3c(F)cccc3F)CC2)c1 (stereo not given)	none
Cc1ccccc1C(=O)NC1CCN(C(=O)NC2CCCCC2)CC1	none
Cn1c(SCC(=O)Nc2ccc(N3CCOCC3)c(Cl)c2)nnc1-c1ccccc1	none (no result: D2 PAM-2, D2 ag-2, D2 antag)
c1ccc(-c2nc3nonc3nc2-c2ccccc2)cc1	D2 ag-1 inconclusive, D2 PAM-1 74, D2 antag 41
CCn1cc(S(=O)(=O)N2CCN(Cc3cccc(Cl)c3)CC2)cn1	D2 antag 34
CCCC(=O)Nc1ccc2oc(-c3cccnc3)nc2c1	D2 PAM-1 inconclusive, D2 antag 31.9
Cc1ccc(C)c(-c2nnc(NC(=O)c3ccco3)o2)c1	D2 antag 41
O=C1c2ccccc2NC2CCCCCN12 (stereo not given)	D2 PAM-2 30.1
COc1ccc(-c2oc3ncnc(NCCCN(C)C)c3c2-c2ccc(OC)cc2)cc1	D2 antag 53.5
CCC(C)NC(=O)C1CCN(C(=O)c2ccccc2)CC1 (stereo not given)	none
COCCSc1ccccc1C(=O)NCC1CCCO1 (stereo not given)	D2 antag 34
COc1ccc(C2=NS(=O)(=O)N(C)C(C(=O)Nc3ccc4c(c3)OCO4)=C2)cc1	D2 antag 64
CN(Cc1ccccc1)S(=O)(=O)c1ccc2[nH]c3c(c2c1)CCCCC3	none (no result: D2 ag-1, D2 PAM-1, D2 antag)
O=C(CBr)c1ccc([N+](=O)[O-])c(CS(=O)(=O)c2ccc(Cl)cc2)c1	D2 ag-1 54
OCCN(CCO)c1nc(N2CCCCC2)c2nc(N(CCO)CCO)nc(N3CCCCC3)c2n1	D2 ag-2 42
OCC[C@@H]1C[C@@H](O)[C@H](O)[C@]2(OCCCc3ccccc32)O1	none
O=c1ccc(/C=C/c2ccccc2)nn1Cc1ccc(Cl)cc1Cl	none
COCCCNC(=O)Cn1nc(N2CCN(c3ccccc3)CC2)ccc1=O	none (no result: D2 ag-1, D2 PAM-1, D2 antag)
CC(C)c1ccc(NC(=O)c2cc(S(=O)(=O)N(C)C3CCCCC3)ccc2F)cc1	none (no result: D2 ag-1, D2 PAM-1, D2 antag)
CC1CCN(C(=O)c2cc(-c3ccc4c(c3)OCO4)on2)CC1	D2 PAM-2 36
C=Cc1ccc(Cn2c(C(=O)O)c(CNCCc3ccccc3)c3ccc(C)cc32)cc1	none (no result: D2 ag-1, D2 PAM-1, D2 antag)
O=C(c1ccc(F)cc1)C1CCN(CCn2c(=O)[nH]c3ccccc3c2=O)CC1	D2 antag 58.4
O=C(CNC(=O)c1ccc(Cl)cc1)OCC(=O)c1ccc2c(c1)OCCO2	D2 antag 41.2
CCOc1ccc(S(=O)(=O)Nc2ccc(-c3ccc(OC)nn3)cc2)cc1	none (no result: D2 ag-1, D2 PAM-1, D2 antag)
O=C(COc1ccccc1Cl)Nc1ccc(Cl)c(-c2nc3ccccc3o2)c1	none (no result: D2 ag-1, D2 PAM-1, D2 antag)
C/C(=N\NC(=S)Nc1cc(S(=O)(=O)N2CCOCC2)ccc1Cl)c1ccc(N2CCOCC2)cc1	D2 antag 35
COC(=O)C1=CN(CC2CCCO2)C=C(C(=O)OC)C1c1cccc(O)c1 (stereo not given)	none
Cc1ccc(S(=O)(=O)Nc2ccc3c(c2)nc(CCN2CCCC2)n3C)cc1	D2 antag 39
COc1ccc(OC)c(CN2CCN(C(=O)c3ccc(F)cc3)CC2)c1	D2 antag 41.2
Cc1cc(C)cc(NC(=O)CN2CCN(c3ccccn3)CC2)c1	none
Cc1ccccc1-c1nc(SCC(=O)NCc2ccc(F)cc2)c2c(=O)n(C)c(=O)n(C)c2n1	none (no result: D2 ag-1, D2 PAM-1, D2 antag)
COC(=O)c1c(C)oc2c1cc(NS(=O)(=O)c1c(C)cc(C)cc1C)c1ccccc12	none (no result: D2 ag-1, D2 PAM-1, D2 antag)
O=C(CSc1nnc2ccc3ccccc3n12)Nc1ccccc1Cl	none (no result: D2 ag-1, D2 PAM-1, D2 antag)
CCCC12CN3CC(C)(CN(C1)C31C(=O)Nc3ccc(C)cc31)C2=O (stereo not given)	none
COc1ccc2c(CNCCc3cccs3)c(C(=O)O)n(Cc3ccccc3)c2c1	none (no result: D2 ag-1, D2 PAM-1, D2 antag)
O=C(Nc1cc(C(F)(F)F)ccc1-n1cncn1)c1ccc(F)cc1Cl	D2 antag 35
CCOc1ccccc1NC(=O)c1c(NC(=O)c2cccc(C)c2)sc2c1CCCC2	none (no result: D2 ag-1, D2 PAM-1, D2 antag)
Cc1cc(N2CCN(C)CC2)nc2ccc(NC(=S)NCCCN3CCc4ccccc4C3)cc12	D2 antag 34
Cc1ccc(-n2ncc3c(=O)[nH]c(SCC(=O)N4CCOCC4)nc32)cc1	none
c1ccc(-c2cnn3c(-c4ccccc4)c(-c4ccccc4)nc3n2)cc1	D2 ag-2 137, D2 antag 39
Cc1ccccc1OCCCCn1c(-c2ccc(Cl)cc2)nc2ccccc2c1=O	none (no result: D2 ag-1, D2 PAM-1, D2 antag)
CCCCNc1ccc2c3c(cccc13)C(=O)N(CCCC)C2=O	D2 ag-2 185, D2 antag 81
O=C(NC1CCCCC1)c1ccc2c(c1)N(Cc1cccc(Cl)c1)C(=O)c1ccccc1S2(=O)=O	none (no result: D2 ag-1, D2 PAM-1, D2 antag)
